Compound activity deposited in PubChem BioAssay by National Center for Advancing Translational Sciences (NCATS).
The list is not random: actives were taken first. Their share in the collection is about 7.4%.
ELG1 genotoxic: genotoxicity induction in ELG1-luciferase HEK293T cells. HEK293T ELG1-luciferase reporter, luminescence, 16 h. Potency, µM (highest dose often 46 µM), for inactives: at the top dose activity change, positive = activation, usual class: activators. actives 1.3% (n = 330,000); also: % of control where 0% means no effect; nearly all actives have a fitted effect of over 60% in size
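HEK293T cells expressing luciferase-tagged ELG1 were treated with compound or DMSO for 16 hr at 37°C. Luciferase activity was then read after 30 min with ONE-Glo at room temperature; rising signal flags genetic stress.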
FLuc modulator: inhibits or activates purified firefly luciferase, miR-21 counter-screen | actives 6.9% (n = 360,000) | Potency, µM (highest dose often 57.5 µM), for the others: at the highest dose activity change, negative = inhibition, actives largely listed as inhibitors | P08659 | purified FLuc, Km substrates, luminescence inhibition | AID 588342;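 also: plate controls were vehicle for no effect and reference inhibitor for full effect; nearly all actives have a fitted effect of over 55% in size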
Target sequence (P08659 whole entry, looked up): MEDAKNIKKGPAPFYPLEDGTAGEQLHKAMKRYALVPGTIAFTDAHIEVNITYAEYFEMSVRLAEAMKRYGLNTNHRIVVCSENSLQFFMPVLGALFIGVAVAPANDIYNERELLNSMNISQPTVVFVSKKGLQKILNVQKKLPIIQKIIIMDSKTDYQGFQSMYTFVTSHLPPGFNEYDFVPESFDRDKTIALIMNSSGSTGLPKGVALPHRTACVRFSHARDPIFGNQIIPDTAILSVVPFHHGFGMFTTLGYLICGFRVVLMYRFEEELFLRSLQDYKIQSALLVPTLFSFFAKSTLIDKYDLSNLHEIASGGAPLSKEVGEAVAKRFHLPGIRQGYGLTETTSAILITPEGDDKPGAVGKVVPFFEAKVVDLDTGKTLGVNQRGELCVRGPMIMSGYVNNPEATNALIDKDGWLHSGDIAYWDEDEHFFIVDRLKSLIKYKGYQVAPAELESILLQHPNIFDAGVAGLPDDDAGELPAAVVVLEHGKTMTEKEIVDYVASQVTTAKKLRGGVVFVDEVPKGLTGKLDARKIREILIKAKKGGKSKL
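Purified P. pyralis luciferase, 10 nM final, with Km-level 10 uM D-luciferin and 10 uM ATP in 50 mM Tris acetate pH 7.5, 10 mM Mg acetate, 0.01% Tween-20, 0.05% BSA; 6-point qHTS titration about 60 µM downward; luminescence read.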
NPC1 prom act: activates the NPC1 promoter | Huh7 NPC1 promoter luciferase reporter, 24 h | Potency, µM (doses to about 9.22 µM), for inactives: top-dose activation, actives largely listed as activators | actives 2.4% (n = 320,000); also: % of control where 0% means no effect; nearly all actives have a fitted effect of over 60% in size
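NPC1 promoter–luciferase Huh7 cells; 24 h compound; luminescence.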
Rab9 promoter act: activators of Rab9 promoter. Huh7 Rab9 promoter-luciferase reporter, luminescence, 24 h. Potency, µM (series often up to 9.22 µM), for inactives: at the top dose activation, negative = inhibition, most hits filed as activators. actives 2.8% (n = 320,000); also: % of control where 0% means no effect; nearly all actives have a fitted effect of over 60% in size
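Cell-based reporter: Huh7 stable for Rab9 promoter-driven luciferase, plated in reduced-serum medium with 10% FBS at 1500 cells/well, compound-treated 24 h at 37 °C, luminescence read after 10 min reagent.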
SMN2 splice enh: enhancers of SMN2 splice variant expression; HEK293 SMN2-luciferase splicing reporter, luminescence, 30-36 h; Potency, µM (highest dose often 46.1 µM), for the others: top-dose activity change, positive = activation, hits mostly activators; actives 2.8% (n = 210,000); AID 1458; also: % of control where 0% means no effect; nearly all actives have a fitted effect of over 55% in size
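HEK293 cells carry an SMN2 […]–luciferase reporter in which exon 7 inclusion puts luciferase in frame. Cells were plated 10-12 h before compound addition, then incubated 30-36 h at 37C. ONE-Glo luminescence was read; sodium butyrate at 4.5 mM final served as control.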
The depositor's hits bear a star; u = inconclusive; x = no result given; [ ] = dose if it differs, or a comment. Calls follow the shape of the dose curve; as a rule, active = well fitted curve in the direction sought with a large enough effect; inconclusive = small, poorly fitted or top-dose-only effect, or another doubt; inactive = no such curve, though single readings can be large; an effect the other way counts as inactive or inconclusive. Potency is read from the fitted curve at half-maximal effect.

SMILES | ELG1 genotoxic | FLuc modulator | NPC1 prom act | Rab9 promoter act | SMN2 splice enh
CCc1c(C)c2ccc3c(c2oc1=O)CN(Cc1ccccc1)CO3 | x | -6% | x | x | x
Oc1ccc(N2Cc3ccccc3C2)cc1 | 3% | -6% | -1% | 10%[1.84 µM] | x
N#Cc1ccc(NC(=O)Nc2ccc(Cl)cc2)cc1 | 17% | u | 22% | -24% | -23%
CSc1ccc(/C=N/NC(=O)c2cccc(O)c2)cc1 | u | 4.3µM* | u | 3.5µM* | u
COc1ccccc1OCCn1c(=O)sc2ccccc21 | u | u | 0% | -2%[1.84 µM] | -25%
CC1CCN(c2ccc(-c3ccc(NC(=O)C(F)(F)F)cc3)nn2)CC1 | 0.73µM* | u | 0.13µM* | 0.5µM* | x
O=C(Nc1nc(-c2ccc(F)c(F)c2)cs1)C1=COCCO1 | 4% | u | 20% | u | x
CN1CCN(Cc2nc(N)nc(Nc3ccc4c(c3)OCCO4)n2)CC1 | u | u | 3.5µM* | 4µM* | 28%
Cc1ccc(S(=O)(=O)N2CCC(c3nnc(-c4cccc(C)c4)o3)CC2)cc1 | x | u | x | x | -19%
CCc1ccccc1NC(=O)CN1C(=O)CCc2cc(S(=O)(=O)N3CCCCC3)ccc21 | x | -4% | x | x | x
O=C(COc1ccccc1Cl)NC(=O)NC1CCCC1 | u | 13µM* | 16% | u | -10%
O=C(Nc1ccccc1)c1ccc(-c2ccccc2C(F)(F)F)o1 | 16% | 17µM* | 21% | 19% | 16%
CC(C)Oc1ccc(C(=O)Nc2ccc(NC(=O)c3ccco3)c(Cl)c2)cc1 | 2% | 0.54µM* | u | u | -10%
O=C(CNC(=O)c1ccc2c(c1)OCCO2)N/N=C/c1ccc(Cl)cc1 | -1% | u | -2% | -2% | -1%
CCOC(=O)c1cc2c(s1)-c1c(C)cccc1OC2 | u | 13µM* | u | u | 0%
C/C(=N\NC(=O)CC#N)c1cc2ccccc2oc1=O | -2% | 6% | -2% | -8% | x
O=C(CSc1ncc(-c2ccc(F)cc2)[nH]1)Nc1cccc(O)c1 | -6% | 19µM* | 1% | 3% | x
COc1ccc2ccccc2c1C(=O)/C=C\c1ccoc1 | 0% | 27µM* | -6% | 3% | -8%
CCOc1ccc(-c2cc(C(=O)NCCCN3CCN(CC)CC3)c3ccccc3n2)cc1 | 9% | 8.5µM* | 15% | 17% | 7%
CC(C)C(OC(=O)c1cc2c(s1)CCCCC2)C(=O)NC(N)=O (stereo not given) | 7% | u | -2% | 14% | -2%
COc1cc(Cl)c(C)cc1NS(=O)(=O)c1c(C)nc2sccn2c1=O | x | -14% | x | x | x
NNC(=O)CSc1ncc(-c2ccccc2)[nH]1 | 8% | -4% | -5% | 0% | x
COc1ccc(/C=C2\SC(=O)N(CCNC(=O)Cn3cnnn3)C2=O)cc1 | 4µM* | 12µM* | 2.8µM* | 3.2µM* | 7.9µM*
Cc1nc2cc(CO)ccc2s1 | -2% | 12% | 0% | 7% | 6%
CCCOC(=O)c1c(NC(=O)C2c3ccccc3Oc3ccccc32)sc2c1CCC(C)C2 (stereo not given) | x | 2% | x | x | 9%
SMILES | ELG1 genotoxic | FLuc modulator | NPC1 prom act | Rab9 promoter act | SMN2 splice enh
O=C(CCN1C(=O)C2CCCCC2C1=O)Nc1nc2c(F)cc(F)cc2s1 (stereo not given) | u | -19% | 2.5µM* | 1.4µM* | x
O=C(/C=C/c1ccc(F)cc1)c1ccccc1Br | -15% | 19µM* | -3% | -4% | -8%
O=C(CN1C(=O)c2cccc3cccc1c23)Nc1ccccc1Br | x | 5% | x | x | -7%
CCCC[C@H](CC)CN1CN(C[C@@H](CC)CCCC)CC(C)(N)C1 | x | x | x | x | -23%[20.6 µM]
COc1ccc(Nc2cc(C(=O)NCc3cccnc3)c3ccccc3n2)c(OC)c1 | -6% | 11µM* | 1% | -9% | -8%
C/C(=N\NC(=O)c1nc2ccccn2c1C)c1ccco1 | u | u | u | 2.5µM* | 263%
Clc1ccc(-c2cc(CN3CCCCC3)no2)cc1Cl | 10% | 19µM* | 22% | 23% | x
O=C(Cn1ncc2c3ccccc3n(Cc3cccc(Cl)c3)c2c1=O)NC1CCCCCC1 | x | -4% | x | x | 7%
Nc1c(C(=O)c2ccccc2)sc2nsc(SCCN3CCOCC3)c12 | 9% | 21µM* | u | u | x
CCc1ccc(NC(=O)Nc2ccccc2OCc2cc(=O)n3ccccc3n2)cc1 | x | 0.21µM* | x | x | x
COc1ccc(NC(=O)Nc2ccc(OCC(=O)N3CCOCC3)cc2)cc1OC | 5% | 13µM* | -5% | 5% | x
CCOC(=O)COc1ccc(CC)cc1C(=O)c1ccn2nc(-c3ccc(F)cc3)cc2n1 | x | -2% | x | x | 6%
Cc1cccc(NC(=O)c2cc(-c3cc(C)ccc3O)n[nH]2)c1 | u | 3µM* | 1.1µM* | u | x
CCSc1nnc(NC(=O)Cc2ccc(OC)cc2)s1 | 0% | 0% | 1% | 10% | -6%
Cc1ccc(C(=O)c2oc3ccccc3c2NC(=O)COc2ccccc2Cl)cc1 | x | -4% | x | x | 7%
COc1cc(OC)cc(-c2cc3ncccc3cn2)c1 | 10% | u | 14% | -1% | x
CCOC(=O)c1c(C)[nH]c(CCC(=O)NCc2cc(Br)ccc2OC)c1C | x | -8% | x | x | x
COc1ccc(/C=N/NC(=O)c2ccccc2O)cc1Cn1cc([N+](=O)[O-])cn1 | -5% | u | 1% | 0% | x
CC(C)(C)OC(=O)N/N=C\C=C\c1ccc2c(c1)OCO2 | u | 7.6µM* | 4µM* | 1.6µM* | -15%[1.84 µM]
COc1ccc(-c2ncncc2-c2ccccc2)c(O)c1 | -12% | -2% | 0% | 6% | x
Cc1cc([N+](=O)[O-])nn1Cc1ccc(C(=O)N/N=C/c2ccc(N(C)C)cc2)cc1 | 4% | 9.5µM* | -4% | -6% | x
O=C(N/N=C/c1ccc2c(c1)OCO2)c1ccc2ccccc2n1 | u | 3µM* | 2% | 15% | 1%
Cc1cccc(C(=O)Nc2cccc(OCc3cc(=O)n4cc(C)sc4n3)c2)c1 | x | -9% | x | x | -3%
COc1ccc2cc(-c3ccccc3)ncc2c1 | 2.9µM* | 0.54µM* | 0.56µM* | 0.45µM* | x
COc1ccc(C(=O)c2cc3cccc(OC)c3o2)cc1 | u | 9.5µM* | 3.2µM* | 3.2µM* | 14µM*
SMILES | ELG1 genotoxic | FLuc modulator | NPC1 prom act | Rab9 promoter act | SMN2 splice enh
CC(C)CN(c1ccccc1)S(=O)(=O)c1nnc(NC(=O)C(C)C)s1 | 1% | 1% | -2% | -4% | x
CCc1cccc2c(-c3ccccc3)nc(SCC(=O)Nc3ccccc3)nc12 | x | -1% | x | x | -7%
N#Cc1c(-n2ncnc2-c2ccc(F)cc2)sc2c1CCCCC2 | x | 0.43µM* | x | x | -11%
S=C(Nc1ccccc1)Nc1ccccc1C#Cc1ccccc1 | x | x | x | x | -16%
COCCn1c(SCc2ccccc2F)nc2c([nH]c3ccccc32)c1=O | x | 0% | x | x | x
CCCc1ccc(-c2ccc(C(=O)Oc3ccc(OCC)cc3)cc2)nc1 | x | -19% | x | x | 4%
